# Screening results as filed in PubChem.
# Hits are enriched below; roughly 3.1% of the tested compounds scored in any of these assays.
# TSHR antag: antagonists of human thyroid stimulating hormone receptor; hit rate 0.2% among 330,000; P16473; AID 504810; activity change, negative = inhibition, % at 11.5 µM; TSHR-expressing cells, TSH-stimulated cAMP HTRF, 2 h; stronger effect = lower value;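 active = activity change below a set negative limit, meaning inhibition stronger than a set level, cut at about -70% in these data; inconclusive = activity change between two set negative limits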; note: % is set by controls: 0 for no effect and ±100 for the full control effect
#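 Antagonism was scored as loss of TSH-driven cAMP in TSHR cells, stimulated with 4nM TSH (EC80) for 2 hours at 37 deg C and detected by homogeneous HTRF competition immunoassay.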
# PLK1 PBD inh: PLK1 (human) polo-box domain binding inhibition | Potency, µM, for inactives: max response, negative = inhibition, actives largely listed as inhibitors | Plk1 PBD binding of FITC phosphopeptide, fluorescence polarization | P53350 | hit rate 2.8% among 360,000 | AID 720504; note: potency is the fitted concentration of half-maximal effect; series mostly up to about 57 µM; % is set by controls: 0 for no effect and ±100 for the full control effect; nearly all actives have a fitted effect of over 65% in size
# VDR inh: blocks the human vitamin D receptor; Potency, µM, without a hit: max response, negative = inhibition, most hits filed as inhibitors; VDR-SRC2-3 peptide fluorescence polarization, 2 h; AID 504847; hit rate 0.93% among 400,000; note: potency is the fitted concentration of half-maximal effect; % is set by controls: 0 for no effect and ±100 for the full control effect
# Target sequence (P11473 whole entry, looked up): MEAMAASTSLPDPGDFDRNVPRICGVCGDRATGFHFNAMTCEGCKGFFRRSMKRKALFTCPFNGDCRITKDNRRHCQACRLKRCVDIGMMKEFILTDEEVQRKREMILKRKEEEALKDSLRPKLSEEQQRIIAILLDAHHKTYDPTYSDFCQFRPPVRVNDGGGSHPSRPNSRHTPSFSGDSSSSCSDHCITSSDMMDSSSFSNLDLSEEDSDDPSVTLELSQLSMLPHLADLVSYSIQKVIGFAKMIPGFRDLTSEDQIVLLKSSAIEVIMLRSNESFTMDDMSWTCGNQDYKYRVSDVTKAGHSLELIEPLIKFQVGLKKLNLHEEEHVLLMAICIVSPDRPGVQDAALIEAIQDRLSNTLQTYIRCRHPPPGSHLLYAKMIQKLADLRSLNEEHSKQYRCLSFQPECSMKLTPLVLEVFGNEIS
#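 Inhibition of the VDR/SRC2-3 peptide interaction is quantified by fluorescence polarization. Compounds (23 nl, pintool) incubate with the reagents for 2 hours at ambient room temperature.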
# Vif-APOBEC3F blk: inhibitors of Vif-A3F interaction; HeLa A3F-eYFP + Vif (tagged APOBEC3F with the HIV-1 protein that degrades it), YFP fluorescence increase; AID 602313; Potency, µM (series often up to 46.1 µM), inactives show at the highest dose activity, negative = active; hit rate 0.2% among 390,000; note: potency is the fitted concentration of half-maximal effect; % of control where 0% means no effect; nearly all actives have a fitted effect of over 65% in size
#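 Fluorescence increase (Ex 488/Em 500-530) after overnight compound treatment at 37 deg C flags inhibition of Vif-driven A3F-eYFP loss in stable HeLa A3F-eYFP/Vif cells seeded overnight beforehand.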
# Vif-APOBEC3G blk: inhibitors of Vif-APOBEC3G interaction; Q9HC16; HeLa A3G-eYFP + Vif (tagged APOBEC3G with the HIV-1 protein that degrades it), YFP fluorescence, overnight; Potency, µM (titrated, usually from 46.1 µM), inactives show at the highest dose activity, negative = active, usual class: inhibitors; hit rate 0.076% among 410,000; AID 602310; note: potency is the fitted concentration of half-maximal effect; % is set by controls: 0 for no effect and ±100 for the full control effect; nearly all actives have a fitted effect of over 60% in size
# Target sequence (Q9HC16 whole entry, looked up): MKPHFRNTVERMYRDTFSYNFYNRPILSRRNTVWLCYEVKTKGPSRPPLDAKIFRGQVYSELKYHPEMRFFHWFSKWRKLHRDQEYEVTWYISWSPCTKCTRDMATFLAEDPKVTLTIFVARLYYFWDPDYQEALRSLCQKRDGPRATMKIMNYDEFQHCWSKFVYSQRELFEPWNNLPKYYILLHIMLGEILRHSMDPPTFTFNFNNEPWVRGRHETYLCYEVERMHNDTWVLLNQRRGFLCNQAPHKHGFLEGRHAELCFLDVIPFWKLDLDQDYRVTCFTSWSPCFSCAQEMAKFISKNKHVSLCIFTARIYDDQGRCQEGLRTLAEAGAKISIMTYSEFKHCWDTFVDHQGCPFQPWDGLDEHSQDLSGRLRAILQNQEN
#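 Read-out is eYFP fluorescence (Ex 488/Em 500-530) from Vif-expressing HeLa A3G-eYFP cells; more signal means A3G escaped Vif-mediated degradation. Cells plated overnight, compound pinned in, incubated overnight at 37 deg C.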
# VDR inh confirm: inhibits human vitamin D receptor, primary hit validation; AID 602199; hit rate 89% among 840; shares compounds with VDR inh; VDR-coactivator inhibition assay, qHTS confirmation; Potency, µM, most hits filed as inhibitors; note: potency is the fitted concentration of half-maximal effect
# VDR FP fluor: confirmation of human VDR-coactivator binding inhibitors, fluorescein label; Potency, µM (doses to about 57.1 µM), for inactives: top-dose activity change, negative = inhibition, hits mostly inhibitors; hit rate 48% among 840; VDR-coactivator binding, fluorescein fluorescence polarization; shares compounds with VDR inh; note: potency is the fitted concentration of half-maximal effect
# VDR bla: VDR (human) inhibition, cell-based beta-lactamase validation; shares compounds with VDR inh; VDR beta-lactamase reporter cells, FRET ratio; cells co-treated with VDR agonist LG190178; Potency, µM (highest dose often 46.1 µM), for the others: at the highest dose activity change, negative = inhibition, most hits filed as inhibitors; hit rate 23% among 840; note: potency is the fitted concentration of half-maximal effect; % is set by controls: 0 for no effect and ±100 for the full control effect
# VDR viability: counter-screen for vitamin D receptor inhibitors: cytotoxicity; cytotoxicity counter-screen, cell viability, qHTS; AID 602204; shares compounds with VDR inh; Potency, µM (top dose mostly 48.3 µM), for the others: at the highest dose activity change, negative = cytotoxicity, actives largely listed as cytotoxic; hit rate 18% among 840;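 note: potency is the fitted concentration of half-maximal effect; plate controls were DMSO for no effect and high-concentration cycloheximide for full effect; nearly all actives have a fitted effect of over 75% in size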
# TbPYK confirm: confirmation of Trypanosoma brucei pyruvate kinase inhibitors. shares compounds with PLK1 PBD inh. recombinant TbPYK, Kinase-Glo ATP luminescence. Potency, µM (doses to about 76.9 µM), without a hit: at the highest dose activity change, negative = inhibition, actives largely listed as inhibitors. AID 720569. hit rate 67% among 890; note: potency is the fitted concentration of half-maximal effect; % is set by controls: 0 for no effect and ±100 for the full control effect; nearly all actives have a fitted effect of over 70% in size
# TbPYK orthogonal: orthogonal confirmation of Trypanosoma brucei pyruvate kinase inhibitors; shares compounds with PLK1 PBD inh; recombinant TbPYK, ADP-Glo luminescence, 60 min; Potency, µM (titrated, usually from 76.9 µM), for inactives: top-dose activity change, negative = inhibition, actives largely listed as inhibitors; hit rate 62% among 890; AID 720584; note: potency is the fitted concentration of half-maximal effect; % is set by controls: 0 for no effect and ±100 for the full control effect; nearly all actives have a fitted effect of over 75% in size
# Starred values were filed as active, the others as inactive; i = inactive; ? = inconclusive; / = no result shown. Unless noted, calls come from the whole dose curve; as a rule, active = well fitted curve in the direction sought with a large enough effect; inconclusive = small, poorly fitted or top-dose-only effect, or another doubt; inactive = no such curve, though single readings can be large; an effect the other way counts as inactive or inconclusive.
SMILES,TSHR antag,PLK1 PBD inh,VDR inh,Vif-APOBEC3F blk,Vif-APOBEC3G blk,VDR inh confirm,VDR FP fluor,VDR bla,VDR viability,TbPYK confirm,TbPYK orthogonal
O=C(Oc1ccccc1)N1CCC[C@@]2(CCN(Cc3ccccc3)C2)C1,/,/,-11.6%,/,/,/,/,/,/,/,/
O=C(O)c1ccccc1-c1ccc(C=C2C(=O)N(c3ccccc3)C(=S)N(c3ccccc3)C2=O)o1,-1.1,2.67µM*,15.8µM*,-17.9%,0.7%,3.77*,?,24.4%,3.9%,31.6µM*,39.8µM*
C#CCN(C[C@@H]1[C@@H](OC(=O)Nc2c(C)noc2C)[C@@H](OC(=O)Nc2c(C)noc2C)Cn2c(=O)n(CCCCCC)c(=O)n21)S(=O)(=O)c1ccc(C)cc1,/,?,/,-7.4%,-9.3%,/,/,/,/,/,/
NCC[C@H](O)C(=O)N[C@H]1C[C@@H](N)[C@@H](O[C@H]2O[C@@H](CN)[C@@H](O)[C@@H](O)[C@@H]2N)[C@@H](O[C@H]2O[C@@H](CO)[C@@H](O)[C@@H]2O)[C@@H]1O,/,/,2.9%,/,/,/,/,/,/,/,/
Clc1ccccc1CNc1nc2ccccc2n2cnnc12,-1.8,4.3%,-6.8%,?,-15.5%,/,/,/,/,/,/
CC1OC(O[C@@H]2C(O)CC(O[C@@H]3C(O)C[C@@H](OC4CC[C@]5(C)[C@H](CC[C@H]6[C@@H]5CC[C@]5(C)C(C7=CC(=O)OC7)C(O)C[C@@]65O)C4)OC3C)OC2C)CC(O)C1O (some centres not stated),/,/,-1.8%,/,/,/,/,/,/,/,/
CN(C)c1ccc(C=C2C(=O)NC(=S)NC2=O)cc1[N+](=O)[O-],-8.1,3.77µM*,22.4µM*,-5.7%,2.3%,13.4*,10µM*,28.2%,-7.6%,4.47µM*,14.1µM*
O=C1NC(=O)C(=Cc2ccc(-c3cc(Cl)ccc3[N+](=O)[O-])o2)C(=O)N1,1.6,1.5µM*,79.4µM*,?,-9.3%,3.36*,25.3%,?,?,7.08µM*,1.12µM*
Cc1cc(C)cc(N2C(=O)NC(=O)/C(=C\c3cc(C)n(C)c3C)C2=O)c1,-0.6,-16.1%,-11.9%,?,2.7%,/,/,/,/,/,/
CCOC(=O)C1CCN(/C=C2/C(=O)NC(=S)N(c3cccc(OC)c3)C2=O)CC1,0.9,-12.9%,-19.9%,-1.1%,0.0%,/,/,/,/,/,/
NS(=O)(=O)c1ccc(-c2ccc(C=C3C(=O)NC(=S)NC3=O)o2)cc1,-0.4,/,/,/,/,/,/,/,/,/,/
COC(=O)COc1ccc(/C=C2\C(=O)NC(=S)N(c3ccc(C)cc3)C2=O)cc1OC,-1.0,8.44µM*,25.1µM*,12.2%,-0.5%,6.7*,?,14.8%,25.7%,?,?
O=C1NC(=S)NC(=O)C1=Cc1ccc(Br)s1,28.8,2.12µM*,22.4µM*,?,?,4.23*,?,?,?,10µM*,15.8µM*
NS(=O)(=O)c1ccc(-c2ccc(C=C3C(=O)NC(=O)NC3=O)o2)cc1,-10.8,2.67µM*,44.7µM*,-7.7%,1.8%,?,?,6.3%,-8.8%,1.78µM*,6.31µM*
CC(C)C[C@H](NC(=O)[C@H](Cc1ccccc1)NC(=O)CNC(=O)[C@H](CS)N(C(=O)[C@@H](N)Cc1ccc(O)cc1)C(C)(C)C)C(=O)N([C@H](C(=O)O)[C@H](C)O)C(C)(C)C,/,/,11.8%,/,/,/,/,/,/,/,/
O=c1[nH]c(O)c(/C=C2\C=NN=C2c2ccccc2)c(=O)[nH]1,1.1,3.55µM*,?,-4.3%,-1.7%,/,/,/,/,11.2µM*,31.6µM*
CN1C(=O)N(C)C(=O)C2(Sc3ccccc3C2=O)C1=O,-5.3,5.32µM*,35.5µM*,-4.7%,2.1%,3.36*,3.55µM*,31.3%,-6.5%,5.01µM*,?
CC(C)Nc1ccc(Nc2ccccc2)cc1,2.7,?,39.8µM*,7.6%,-22.5%,?,7.08µM*,?,?,5.01µM*,15.8µM*
CN1C(=O)NC(=O)/C(=C/c2ccc([N+](=O)[O-])s2)C1=O,-3.4,2.67µM*,44.7µM*,-18.2%,-3.4%,8.44*,?,10.5%,?,5.01µM*,11.2µM*
CCC1(c2ccccc2)C(=O)N(C)C(=O)N(C)C1=O,/,-6.5%,-5.9%,-2.3%,0.9%,/,/,/,/,/,/
Cc1ccc(OP2(=O)Nc3cc(C)c(C)cc3S2)cc1 (configuration not stated),/,1.68µM*,7.94µM*,-9.0%,-7.1%,6.7*,?,7.0%,-12.4%,/,/
CC(=O)O[C@@H]1[C@@H](O)C2OC3C=C(C)C(=O)[C@@H](O)[C@]3(CO)C1(C)C21CO1 (some centres not stated),/,/,-2.2%,/,/,/,/,/,/,/,/
CN1C(=O)C(=Cc2ccc(N(C)C)c([N+](=O)[O-])c2)C(=O)N(C)C1=O,12.8,/,/,/,/,/,/,/,/,/,/
O=C(O)CCn1cc(C=C2C(=O)NC(=S)NC2=O)c(-c2cccc(Cl)c2)n1,2.8,4.74µM*,25.1µM*,10.0%,0.3%,10.6*,?,13.7%,0.5%,7.08µM*,?
CN1C(=O)C(=Cc2ccc(N3CCCCCC3)o2)C(=O)N(C)C1=S,5.0,61.6%,18.9%,i,?,/,/,/,/,/,/
Nc1nc(Sc2ccc([N+](=O)[O-])c3nonc23)c2[nH]cnc2n1,/,1.5µM*,14.1µM*,?,?,3.36*,?,?,11.2µM*,/,/
COC1CC(C)C(OC)c2cc(O)cc(c2O)NC(=O)C(C)=CC=CC(C)C(OC(N)=O)C(C)=CC(C)C1OC (configuration not stated),/,18.9µM*,?,-7.5%,?,/,/,/,/,?,12.6µM*
COc1cc(/C=C2/C(=O)NC(=O)N(c3ccc(C)cc3)C2=O)cc(OC)c1OC,3.0,11.9µM*,?,0.9%,-3.1%,/,/,/,/,?,?
